Bioassay records from PubChem.
TRHR ag = agonists of human TRH receptor; activation, % at 2 µM; TRHR cells, calcium flux fluo-8, FDSS agonist mode; P34981; hit rate 0.18% among 360,000; further: 0% is about no effect
Target sequence (P34981 whole entry, looked up): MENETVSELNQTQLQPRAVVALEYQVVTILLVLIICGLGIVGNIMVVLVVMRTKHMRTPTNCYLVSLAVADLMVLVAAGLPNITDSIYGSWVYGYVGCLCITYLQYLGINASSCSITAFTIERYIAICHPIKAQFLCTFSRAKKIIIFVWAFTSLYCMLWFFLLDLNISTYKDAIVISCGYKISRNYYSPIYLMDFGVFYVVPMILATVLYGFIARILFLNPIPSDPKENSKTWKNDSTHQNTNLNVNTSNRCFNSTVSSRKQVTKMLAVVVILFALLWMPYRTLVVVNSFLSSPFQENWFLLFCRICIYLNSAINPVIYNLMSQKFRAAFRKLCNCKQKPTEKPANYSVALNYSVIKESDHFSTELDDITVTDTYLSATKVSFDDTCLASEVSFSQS
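In this calcium-flux screen, cells bearing human TRHR are dye-loaded with fluo-8, baselined for 10 cycles, then exposed to library compounds; positive kinetic calcium responses during the agonist phase mark hits, with TRH as control.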
TRHR enhancer = TRH receptor (human) allosteric enhancement. enhancement, % at 2 µM. TRHR cells, fluo-8 calcium fluorescence, EC20 TRH enhancement. hit rate 0.66% among 360,000. P34981; in the data active means enhancement above about 30%; further: 0% is about no effect
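TRHR-expressing cells loaded with fluo-8 calcium dye were read kinetically (ex 480/em 530) during compound addition, then stimulated with an EC20 of TRH (10 nM final). Enhancement of the Gq-mediated intracellular calcium response was scored.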
D1 potentiator = human D1 dopamine receptor positive modulation | HEK293 TREx D1 cells, calcium flux, dopamine EC20 potentiation | potentiation, % at 10 µM | hit rate 0.036% among 360,000; in the data active means potentiation above about 30%; further: 0% is about no effect
D1 agonist = activates the human D1 dopamine receptor; P21728; HEK293 T-REx D1 cells, calcium flux, agonist mode; activation, % at 2 µM; hit rate 1% among 360,000; further: 0% is about no effect
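Tetracycline-induced HEK293 TREx D1 cells, force-coupled to calcium signalling, were dye-loaded with a no-wash calcium kit. Compound was pin-added after a 10 s baseline. Fluorescence was read kinetically at 1 cycle/s for 180 s, with calcium rises flagged as agonism.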
D1 antagonist = human D1 dopamine receptor antagonism. HEK293 TREx D1 cells, calcium flux, dopamine EC80; stronger effect = lower value. activity change, negative = inhibition, % at 10 µM. AID 504652. P21728. hit rate 3.2% among 360,000; in the data active means activity change below about -30%; further: on the % scale 0 is the no-effect control and ±100 the full control effect
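Cells carrying a force-coupled, tetracycline-inducible human D1 receptor report calcium flux. Each well gets a 10 s baseline, compound with 180 s monitoring, then an EC80 dopamine stimulus with a second 180 s kinetic read.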
An asterisk follows results filed as active; . = no result given. Sampled rows, rich in hits. Any-hit rate of the full collection: about 4.7%. Unless noted, no stated cut-off is given here; in the data, active means activation above about 30%; inactive means the rest.

SMILES	TRHR ag	TRHR enhancer	D1 potentiator	D1 agonist	D1 antagonist
COc1ccc2c(C(F)(F)F)cc(=O)oc2c1C	-0.4	3.7	15.1	1.6	4.6
NC(=O)c1ccc(NC(=O)CSc2nnc(C3CCCCC3)n2N)cc1	0.0	-8.2	1.6	2.1	12.4
Cc1ccc[n+](CC(=O)Nc2cc(C(F)(F)F)ccc2Cl)c1	0.0	-4.1	-2.6	2.3	3.1
COc1ccc(C(=O)NC2CC3CCCC(C2)N3Cc2ccccc2)cc1 (stereo unspecified)	0.1	4.1	-12.3	1.9	-48.8*
Cc1ccc(SCc2nc(-c3ccc(C(=O)NCc4ccc(Cl)cc4)cc3)oc2C)cc1	0.1	-10.4	-3.0	2.3	-83.7*
O=C(NCc1cn(-c2ccccc2)nc1-c1ccccc1)c1cccc([N+](=O)[O-])c1	0.3	-6.0	-9.7	2.2	-32.6*
Cc1ccc(NC(=O)CSc2nnc(-c3ccccn3)n2N)c(Br)c1	-0.7	-0.2	-1.4	1.3	9.1
Cc1cc(C)n2cc(CSc3ccc(Br)cc3)nc2n1	-1.9	-0.9	4.7	2.9	-2.1
CCCCN(C(=O)c1cccc(C)c1)c1c(N)n(CCC)c(=O)[nH]c1=O	-0.3	40.8*	-0.3	2.8	-7.2
CC1CCc2c(sc3nnn(Cc4ccc(F)cc4)c(=O)c23)C1 (stereo unspecified)	1.2	1.6	-2.1	2.6	-44.5*
Cc1ccc(C)c2[nH]c(=O)c(CN(CC3CCCO3)C(=S)NCc3ccco3)cc12 (stereo unspecified)	-0.1	9.0	-2.0	1.2	-3.6
Cc1ccc(NC2=C/C(=N/S(=O)(=O)c3cccs3)c3ccccc3C2=O)cc1C	1.8	20.0	0.5	-1.6	-45.3*
Cc1ccc(O)c(-c2cc(C(F)(F)C(F)F)[nH]n2)c1	-1.1	-0.5	14.4	164.1*	-9.9
COc1ccc(CN2CCN(c3cc(C)nc4c5c(C)cc(C)nc5nn34)CC2)cc1F	-0.6	-1.3	-2.7	1.0	-38.3*
O=C1Cc2cc(S(=O)(=O)N3CCN(c4ccccc4)CC3)ccc2N1	0.8	-1.8	-4.7	0.9	-7.2
COc1cc2ccccc2cc1C(=O)Nc1ccc2oc(-c3cc(Br)ccc3Cl)nc2c1	-0.8	-1.6	0.8	-1.3	-6.6
CC(C)N(C(=O)Cn1cc(S(=O)(=O)Cc2ccc(Br)cc2)c2ccccc21)C(C)C	0.7	-1.7	-6.3	1.0	-2.3
O=C(Nc1cccnc1)c1ccc(F)cc1	0.5	-1.5	-2.7	-0.2	-2.0
O=C(NC1CC1)c1cc2c(s1)-c1ccccc1OC2	0.0	2.3	-10.3	0.0	-46.3*
O=C(Nc1nc2ccccc2s1)NC1CCCCC1	2.0	8.7	-6.0	7.3	-6.3
N#Cc1ccc(NC(=O)Nc2ccc(Oc3ccc(NC(=O)Nc4ccc(C#N)cc4)cc3)cc2)cc1	0.4	37.1*	-4.5	15.9	10.5
O=C(c1ccc(CN2CCOCC2)cc1)N1CCN(c2ccccc2)CC1	0.3	3.4	3.1	-0.3	10.2
O=C(COC(=O)Cc1ccc(S(=O)(=O)N2CCOCC2)s1)NCc1ccccc1	0.5	5.8	-4.3	4.2	-48.3*
Cc1nn2c(C)c(C(=O)NCC(C)c3ccccc3)cnc2c1-c1ccccc1 (stereo unspecified)	0.0	34.8*	0.7	1.0	2.7
Cc1ccccc1C(=O)N1CCN(c2ccc(NC(=O)c3cccnc3Cl)cc2)CC1	0.9	-0.8	-1.4	1.4	-9.8
SMILES	TRHR ag	TRHR enhancer	D1 potentiator	D1 agonist	D1 antagonist
COC(=O)c1c(C)oc2ccc(N(C(=O)c3ccncc3)S(=O)(=O)c3cc(C)ccc3C)cc12	-0.4	-5.3	-0.6	0.4	26.2
O=C(CSc1ccc2nnc(CCNC(=O)c3ccc(F)cc3)n2n1)NCc1ccco1	-0.4	0.4	-1.1	2.6	7.8
COc1cc2[nH]cc(C(=O)NCCc3ccccc3)c(=O)c2cc1OC	-1.4	2.5	-7.5	-0.2	-32.2*
Cc1ccc2c(c1)C(=O)OC(C(=O)Nc1ccc(C(=O)O)cc1)C2 (stereo unspecified)	1.1	-1.6	1.8	1.7	-5.7
Cc1ccc(CNS(=O)(=O)c2ccc3c(c2)OCCO3)cc1	-0.4	-7.5	-5.9	9.8	-5.9
O=c1c2cc(NC(=S)NC3CCCC3)ccc2nc2n1CCCCC2	-0.1	4.5	-4.7	1.9	12.6
COc1ccccc1N1CCN(CCCCNC(=O)c2ccc3ccccc3c2)CC1	-0.9	-6.7	-4.7	11.4	-54.5*
O=C(O)c1cc(Cl)ccc1-c1ccc(/C=C/c2cc(C(F)(F)F)[nH]c(=O)n2)o1	72.6*	-1.6	9.3	96.7*	-13.7
CCOc1ccc(NS(=O)(=O)c2ccc3[nH]cc(C(=O)NCc4ccco4)c(=O)c3c2)cc1	0.1	23.8	1.7	0.3	-47.8*
Cc1ccc(OCC(=O)Nc2ccc(OCc3cc(=O)n4cccc(C)c4n3)cc2)cc1C	0.0	5.8	-0.6	2.4	3.8
CN1C(=O)/C(=C/C=C2/CCCN2C)N(C)C1=S	-1.8	-0.2	2.7	5.4	-10.7
CCOc1ccc(N2C(=O)CC(N(CCc3ccc(OC)cc3)C(=O)c3cccc(F)c3)C2=O)cc1 (stereo unspecified)	-0.7	1.2	0.1	0.7	-6.5
O=C(Nc1ccncc1)c1ccc(-c2ccccc2)cc1	0.1	4.8	-12.8	17.6	-39.5*
CCOC(=O)CN(C(=O)CSc1nnc(C)n1-c1ccccc1)c1ccccc1	-0.1	-19.6	-4.0	0.7	-52.1*
CCOC(=O)c1ccc(NC(=O)CC2COc3ccccc3O2)cc1 (stereo unspecified)	0.6	9.8	1.0	0.3	-30.2*
CC(=O)N1CCc2c(sc(NC(=O)CSc3ccccc3)c2-c2nc3ccccc3s2)C1	-1.0	10.5	-6.0	7.2	2.9
COCCOC(=O)c1[nH]c2c(c1C)C(=O)CC(c1ccc(F)cc1)C2 (stereo unspecified)	-0.4	-3.3	-5.8	64.1*	-6.5
O=C(Nc1cccc(OCc2cc(=O)n3ccccc3n2)c1)Nc1cccc(C(F)(F)F)c1	0.4	-1.4	-2.6	2.4	-10.3
COc1ccc(NC(=O)Nc2ccccc2OCc2cc(=O)n3ccccc3n2)c(OC)c1	-0.6	-5.5	-3.2	-0.9	-16.3
CN(C(=O)CSc1nc2ccccc2n1CC(=O)N(C)C1CCCCC1)c1ccccc1	0.1	-3.6	1.1	-1.6	-1.1
CCOc1ccc(C2C(C(=O)Nc3ccccc3OC)=C(C)Nc3c(C(=O)Nc4cccc(C)c4)cnn32)cc1 (stereo unspecified)	-0.2	20.2	-5.7	0.9	-27.5
Cc1ccc(S(=O)(=O)Nc2cccc3c2CCCC3)cc1	-0.9	15.0	-2.5	6.5	-31.9*
CCOc1ccccc1C(=O)N(Cc1ccc(N(C)C)cc1)CC1CCCO1 (stereo unspecified)	-0.2	22.2	5.3	-0.3	-10.9
Oc1c(C(c2ccccc2)N2CCC(O)CC2)sc2nc(-c3ccco3)nn12 (stereo unspecified)	-0.7	6.7	-0.9	-3.8	.
